Inconclusive results are not listed. Activity calls are given as the source filed them. Unless noted, calls follow the shape of the dose curve; as a rule, active = well fitted curve in the direction sought with a large enough effect; inconclusive = small, poorly fitted or top-dose-only effect, or another doubt; inactive = no such curve, though single readings can be large; an effect the other way counts as inactive or inconclusive.
Assays:
[1] = AP1 Signaling Pathway (AID 357; active = well fitted curve in either direction with a large enough effect, not every such curve was filed as active; also: % is scaled to controls: 0 for no effect and ±100 for the full control effect)
How it was run: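 ME-180 cells with beta-lactamase reporter under AP-1 response element, stimulated with EC50 EGF; compounds tested in titration series, 5 h at 37 °C. CCF4 substrate added 2.5 h at room temperature; 460/530 nm emission ratio gave %activity and AC50.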

[2] = NFAT Signaling Pathway (AID 444; active = well fitted curve in either direction with a large enough effect, not every such curve was filed as active;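 also: carbachol stimulus at about its EC50 of 1 µM final; % is scaled to controls: 0 for no effect and ±100 for the full control effect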); details: Jurkat NFAT-bla M1, carbachol, beta-lactamase ratio, 5 h; at 17.2 µM (top of the series) unless noted
How it was run: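 Jurkat cells with NFAT-driven β-lactamase reporter and co-expressed M1 receptor, stimulated with carbachol (final 1 uM, ~EC50), compound titration, 5 h at 37 °C. CCF4 loaded 1 h at RT; 460/530 nm ratio gave %activity and AC50.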

[3] = biological target: Mitogen-activated protein kinase 10 (Mus musculus) (UniProt Q61831); assay: JNK3 AlphaScreen Assay (AID 530; active = well fitted curve in either direction with a large enough effect, not every such curve was filed as active;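 also: kinase came from lysate of stimulated human HepG2 cells; signal reports phosphorylation of biotinylated GST-cJun 1-79 at Ser73 with 10 µM ATP; % is scaled to controls: 0 for no effect and ±100 for the full control effect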)
How it was run: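 Activity was read by AlphaScreen after JNK3-containing HepG2 lysate (cytokine pre-activated) phosphorylated biotinylated GST-cJun with 10 uM ATP at room temperature. Phospho-Ser73 cJun antibody with Protein-A acceptor beads provided detection.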

[4] = biological target: 3',5'-cyclic-AMP phosphodiesterase 4B (Homo sapiens) (UniProt Q07343); assay: qHTS Assay for Inhibitors of PDE-IV (AID 607; active = well fitted activation curve with a large enough effect in the main read-out, with a control signal flat, not every such curve was filed as active; also: % of control where 0% means no effect)
3',5'-cyclic-AMP phosphodiesterase 4B (Homo sapiens), sequence (Q07343 whole entry, looked up): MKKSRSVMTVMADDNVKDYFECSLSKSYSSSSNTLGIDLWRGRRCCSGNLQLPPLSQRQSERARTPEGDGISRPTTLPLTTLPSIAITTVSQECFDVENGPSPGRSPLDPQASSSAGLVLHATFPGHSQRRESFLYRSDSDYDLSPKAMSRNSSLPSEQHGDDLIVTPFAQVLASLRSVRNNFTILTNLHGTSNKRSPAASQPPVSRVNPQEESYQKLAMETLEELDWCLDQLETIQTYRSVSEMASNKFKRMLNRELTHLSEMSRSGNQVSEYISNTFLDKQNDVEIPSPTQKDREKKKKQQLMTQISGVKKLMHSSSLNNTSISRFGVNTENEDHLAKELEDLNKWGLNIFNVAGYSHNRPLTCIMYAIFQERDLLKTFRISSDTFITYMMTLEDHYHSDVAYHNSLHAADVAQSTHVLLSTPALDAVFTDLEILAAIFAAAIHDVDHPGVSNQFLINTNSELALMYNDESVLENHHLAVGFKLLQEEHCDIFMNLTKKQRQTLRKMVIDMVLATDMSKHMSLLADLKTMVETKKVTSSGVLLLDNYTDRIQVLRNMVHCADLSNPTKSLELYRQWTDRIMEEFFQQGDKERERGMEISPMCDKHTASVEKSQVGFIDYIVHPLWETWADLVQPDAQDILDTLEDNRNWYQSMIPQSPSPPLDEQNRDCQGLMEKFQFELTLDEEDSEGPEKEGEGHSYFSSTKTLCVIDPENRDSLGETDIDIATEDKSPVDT
How it was run: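 Cell-based read-out of cAMP via a modified cyclic nucleotide-gated channel and membrane potential dye (535/590 nm) in HEK293 cells expressing PDE4 endogenously. Compounds tested up to 22.9 uM final; 100 uM RO 20-1724 reference.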

[5] = qHTS Assay for Lipid Storage Modulators (AID 1519; calls by dose curve); details: Drosophila S3 cells, BODIPY lipid droplet/cell ratio, laser cytometry, cells loaded with oleic acid; for activity change, negative = inhibition: at 25.7 µM (top of the series)
How it was run: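 Cells seeded at 5,000 per well were treated with compounds over a concentration series and loaded with oleic acid (400 uM, as added). Lipid droplet fluorescence (488 nm excitation, 500-530 nm channel) was read by laser-scanning cytometry and normalized to 20 uM Triacsin C.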

[6] = biological target: ATP-dependent 6-phosphofructokinase (Trypanosoma brucei brucei) (UniProt O15648); assay: qHTS Assay to Find Inhibitors of T. brucei phosphofructokinase: hit validation (AID 492961); also: % is scaled to controls: 0 for no effect and ±100 for the full control effect
ATP-dependent 6-phosphofructokinase (Trypanosoma brucei brucei), sequence (O15648 whole entry, looked up): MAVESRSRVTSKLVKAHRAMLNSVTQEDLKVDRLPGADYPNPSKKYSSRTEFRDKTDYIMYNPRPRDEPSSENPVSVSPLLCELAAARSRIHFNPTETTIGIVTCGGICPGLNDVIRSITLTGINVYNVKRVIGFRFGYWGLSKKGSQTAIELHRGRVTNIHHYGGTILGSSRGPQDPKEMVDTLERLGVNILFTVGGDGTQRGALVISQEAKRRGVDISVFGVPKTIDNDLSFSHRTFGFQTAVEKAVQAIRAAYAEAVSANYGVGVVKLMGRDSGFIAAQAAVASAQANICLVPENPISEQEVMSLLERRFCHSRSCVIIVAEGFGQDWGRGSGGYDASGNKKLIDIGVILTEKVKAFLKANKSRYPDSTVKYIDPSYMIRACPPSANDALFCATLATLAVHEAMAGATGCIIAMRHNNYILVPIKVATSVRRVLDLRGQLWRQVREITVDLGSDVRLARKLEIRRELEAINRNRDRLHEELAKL
How it was run: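 Luminescence from ADP-Glo reports ADP generated as T. brucei PFK (1.25 nM) phosphorylates 0.5 mM fructose-6-phosphate using 0.1 mM ATP. Reactions ran 45 min at room temperature, pH 8.0.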

[7] = biological target: Ubiquitin carboxyl-terminal hydrolase 1 (Homo sapiens) (UniProt O94782); assay: Inhibitors of USP1/UAF1: Pilot qHTS (AID 504865);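 also: rhodamine fluorescence freed from ubiquitin-rhodamine substrate followed over time; top concentration of the series differs between compounds; % is scaled to controls: 0 for no effect and ±100 for the full control effect; nearly all actives have a fitted effect of over 35% in size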
Ubiquitin carboxyl-terminal hydrolase 1 (Homo sapiens), sequence (O94782 whole entry, looked up): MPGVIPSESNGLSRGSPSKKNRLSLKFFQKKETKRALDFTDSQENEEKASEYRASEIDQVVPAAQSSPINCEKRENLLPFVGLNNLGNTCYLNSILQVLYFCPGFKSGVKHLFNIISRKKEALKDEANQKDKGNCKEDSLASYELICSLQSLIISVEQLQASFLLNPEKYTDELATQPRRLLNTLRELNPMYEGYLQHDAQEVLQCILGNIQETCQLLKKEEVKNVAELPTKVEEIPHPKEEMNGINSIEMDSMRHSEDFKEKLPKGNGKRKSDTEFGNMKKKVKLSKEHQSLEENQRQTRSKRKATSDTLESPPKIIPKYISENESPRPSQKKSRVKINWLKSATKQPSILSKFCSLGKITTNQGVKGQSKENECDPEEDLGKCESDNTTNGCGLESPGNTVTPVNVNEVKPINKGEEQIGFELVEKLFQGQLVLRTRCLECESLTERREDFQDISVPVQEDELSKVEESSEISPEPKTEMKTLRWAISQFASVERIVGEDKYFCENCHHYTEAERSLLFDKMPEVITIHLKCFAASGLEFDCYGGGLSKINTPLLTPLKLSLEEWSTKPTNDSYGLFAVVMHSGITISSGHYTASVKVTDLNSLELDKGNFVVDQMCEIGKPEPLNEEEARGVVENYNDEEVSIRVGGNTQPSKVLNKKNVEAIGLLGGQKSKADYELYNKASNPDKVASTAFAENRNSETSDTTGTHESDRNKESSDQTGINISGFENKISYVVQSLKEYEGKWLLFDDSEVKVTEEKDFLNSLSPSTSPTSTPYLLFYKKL
How it was run: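 Deubiquitinase activity followed as kinetic rhodamine fluorescence release from 150 nM Ub-Rho. 1 nM USP1/UAF1 with compound, after 15 min room-temperature preincubation, in HEPES pH 7.8 buffer containing TCEP, EDTA, BSA and Tween-20.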

[8] = biological target: Luciferin 4-monooxygenase (Photinus pyralis) (UniProt P08659); assay: Biochemical firefly luciferase enzyme assay for NPC (AID 624030);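 also: purified P. pyralis luciferase at 10 nM with luciferin and ATP substrate; 0% = DMSO and -100% = full luciferase inhibition by PTC124 control; nearly all actives have a fitted effect of over 70% in size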
Luciferin 4-monooxygenase (Photinus pyralis), sequence (P08659 whole entry, looked up): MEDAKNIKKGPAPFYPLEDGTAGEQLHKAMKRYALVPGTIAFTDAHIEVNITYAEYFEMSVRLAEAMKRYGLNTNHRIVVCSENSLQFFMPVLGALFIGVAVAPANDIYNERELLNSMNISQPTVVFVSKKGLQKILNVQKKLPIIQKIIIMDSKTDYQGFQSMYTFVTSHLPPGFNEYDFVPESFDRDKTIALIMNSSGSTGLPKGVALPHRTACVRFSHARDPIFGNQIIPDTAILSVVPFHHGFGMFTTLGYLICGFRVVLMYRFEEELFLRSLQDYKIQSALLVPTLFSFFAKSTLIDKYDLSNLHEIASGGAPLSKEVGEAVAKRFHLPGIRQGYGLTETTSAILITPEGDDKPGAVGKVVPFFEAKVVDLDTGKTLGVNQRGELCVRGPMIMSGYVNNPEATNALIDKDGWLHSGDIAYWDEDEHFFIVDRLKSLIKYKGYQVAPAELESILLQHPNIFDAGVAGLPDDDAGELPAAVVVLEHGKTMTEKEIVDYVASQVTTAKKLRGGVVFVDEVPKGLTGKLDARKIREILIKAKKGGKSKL
How it was run: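 Purified P. pyralis luciferase at 10 nM in 50 mM Tris Acetate (final), luminescence read within 5 minutes of enzyme addition to compounds. Activity normalised to PTC124 versus DMSO; concentration-response curves classed by r2, magnitude and activity.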

[9] = S16 Schwann cell PMP22 intronic element firefly luciferase assay (AID 624032);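 also: plate controls were DMSO for no effect and PTC124 positive control mean for full effect; nearly all actives have a fitted effect of over 30% in size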
How it was run: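 Rat S16 Schwann cells stably carrying firefly luciferase driven by a PMP22 intronic element, in 10% FBS, treated 24 h at 37 C. ONE-Glo luminescence normalized to PTC124 control and DMSO (0%); curves classed by r2, magnitude and activity.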

[10] = qHTS profiling for inhibitors of Plasmodium falciparum proliferation (AID 504749); also: nearly all actives have a fitted effect of over 60% in size; also: potency is read from the fitted curve at half-maximal effect;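 as to activity, negative = inhibition: 0% = DMSO vehicle and full inhibition = artemisinin control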; details: P. falciparum in erythrocytes, SYBR Green DNA, 72 h
How it was run: (§1)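 Each compound contacts P. falciparum-infected red blood cells for 72 h at 37 C; lysis buffer (Tris, EDTA, saponin, Triton X, SYBR Green I) is added and fluorescence measured next morning; values normalized to controls.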

[11] = system: AS120; assay: as above; details: P. falciparum in erythrocytes, SYBR Green DNA, 72 h; series mostly up to 12.8 µM
How it was run: as §1

[12] = system: C2A; assay: as above; details: P. falciparum in erythrocytes, SYBR Green DNA, 72 h; series mostly up to 12.8 µM
How it was run: as §1

[13] = system: CP238; assay: as above; details: P. falciparum in erythrocytes, SYBR Green DNA, 72 h; series mostly up to 12.8 µM
How it was run: as §1

[14] = system: CP250; assay: as above; details: P. falciparum in erythrocytes, SYBR Green DNA, 72 h; series mostly up to 12.8 µM
How it was run: as §1

[15] = system: CP252; assay: as above; details: P. falciparum in erythrocytes, SYBR Green DNA, 72 h; series mostly up to 12.8 µM
How it was run: as §1

[16] = system: HB3; assay: as above; details: P. falciparum in erythrocytes, SYBR Green DNA, 72 h; series mostly up to 12.8 µM
How it was run: as §1

[17] = system: SC27B; assay: as above; details: P. falciparum in erythrocytes, SYBR Green DNA, 72 h; series mostly up to 12.8 µM
How it was run: as §1

[18] = Stat Signaling Pathway (AID 446; active = well fitted curve in either direction with a large enough effect, not every such curve was filed as active)
How it was run: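 FRET read-out (405 nm excitation, 460/530 nm emission) of a beta-lactamase reporter under a STAT-inducible element in ME-180 cervical carcinoma cells. Cells with compound receive 40 pM IL-6 for 5 h. Values are normalised to AC90 stimulation and AC90 JAK-inhibitor controls.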

[19] = biological target: Glucocorticoid receptor (Homo sapiens) (UniProt P04150); assay: GR-GFP Redistribution (AID 450;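 active = compounds whose dose series gives a full or clear partial fitted curve of increased nuclear translocation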; also: potency is read from the fitted curve at half-maximal effect); details: U2OS GR-GFP nuclear translocation, laser cytometry, 2 h
Glucocorticoid receptor (Homo sapiens), sequence (P04150 whole entry, looked up, the tested form may be a part): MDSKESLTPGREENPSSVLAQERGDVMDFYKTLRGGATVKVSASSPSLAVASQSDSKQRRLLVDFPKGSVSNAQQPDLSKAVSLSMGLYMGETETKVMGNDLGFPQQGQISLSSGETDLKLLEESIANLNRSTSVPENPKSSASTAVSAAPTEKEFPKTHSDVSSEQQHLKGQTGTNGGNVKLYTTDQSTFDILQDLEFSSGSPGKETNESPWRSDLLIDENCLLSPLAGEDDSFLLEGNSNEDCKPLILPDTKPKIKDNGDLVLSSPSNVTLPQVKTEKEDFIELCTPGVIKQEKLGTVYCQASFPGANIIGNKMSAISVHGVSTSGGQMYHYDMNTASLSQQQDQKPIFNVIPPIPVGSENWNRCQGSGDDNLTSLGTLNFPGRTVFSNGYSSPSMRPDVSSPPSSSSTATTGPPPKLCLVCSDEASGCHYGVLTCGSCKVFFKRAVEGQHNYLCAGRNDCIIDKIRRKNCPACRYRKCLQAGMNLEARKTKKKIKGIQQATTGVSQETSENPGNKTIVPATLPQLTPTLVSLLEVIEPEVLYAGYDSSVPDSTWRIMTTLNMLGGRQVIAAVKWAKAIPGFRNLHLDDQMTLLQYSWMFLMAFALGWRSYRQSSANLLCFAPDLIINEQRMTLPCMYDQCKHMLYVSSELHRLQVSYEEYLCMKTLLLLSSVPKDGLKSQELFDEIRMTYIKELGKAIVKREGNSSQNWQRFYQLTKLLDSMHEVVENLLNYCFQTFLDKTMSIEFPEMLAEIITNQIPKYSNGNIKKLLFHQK

[20] = biological target: Glucocorticoid receptor (Homo sapiens) (UniProt P04150); assay: GR-EFC Redistribution (AID 451; calls by dose curve; also: potency is read from the fitted curve at half-maximal effect); details: CHO-K1 GR-EFC translocation, beta-gal luminescence, 2 h
How it was run: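 CHO-K1 cells expressing nuclear EA and GR-ED fragments of b-gal; compounds titrated up to 46 uM final, 2 h at 37 C. GR nuclear translocation read as complemented b-gal luminescence after 1 h RT detection.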

[21] = measured here: cell count channel max response
[22] = measured here: lipid channel max response
[23] = at 12.8 µM (top of the series), parasite line A
[24] = at 12.8 µM (top of the series), parasite line B

CCOC(=O)O[C@@H](C)OC(=O)[C@@H]1N2C(=O)[C@@H](NC(=O)[C@@H](N)c3ccccc3)[C@H]2SC1(C)C
0.724%: max response [5, 22]
3.59%: max response [5, 21]
inactive: outcome [1] | activity change, negative = inhibition [2] -4.72% | Potency [3] | outcome [4] | activity change, negative = inhibition [5] -1.29% | outcome [6] | Potency [7] | Potency [8] | Potency [9] | activity, negative = inhibition [10, 23] 6.23% | activity, negative = inhibition [10, 24] 6.1% | Potency [11] | Potency [12] | Potency [13] | Potency [14] | Potency [15] | Potency [16] | Potency [17]

O=C(O)COCCN1CCN([C@@H](c2ccccc2)c2ccc(Cl)cc2)CC1
inactive: outcome [1] | outcome [18] | Potency [3] | outcome [4] | activity change, negative = inhibition [5] 0.348% | Potency [8] | Potency [9] | activity, negative = inhibition [10, 23] -5.9% | activity, negative = inhibition [10, 24] 11.4% | Potency [11] | Potency [12] | Potency [13] | Potency [14] | Potency [15] | Potency [17]
-9.07%: max response [5, 21]
-7.35%: max response [5, 22]

C[C@@H]1C[C@H]2[C@@H]3C[C@H](F)C4=CC(=O)C=C[C@@]4(C)[C@]3(F)[C@H](O)C[C@]2(C)[C@@]1(O)C(=O)CO
0.642%: max response [5, 21]
inactive: outcome [1] | activity change, negative = inhibition [2] 2.6% | outcome [18] | Potency [3] | activity change, negative = inhibition [5] -2.8% | outcome [6] | Potency [7] | Potency [8] | Potency [9] | activity, negative = inhibition [10, 23] 7.34% | activity, negative = inhibition [10, 24] -3.91% | Potency [11] | Potency [12] | Potency [13] | Potency [14] | Potency [15] | Potency [16] | Potency [17]
-3.99%: max response [5, 22]

Clc1ccc([C@H](Cn2ccnc2)OCc2c(Cl)cccc2Cl)c(Cl)c1
inactive: outcome [1] | outcome [18] | Potency [19] > 20.6 µM | Potency [20] > 20.6 µM | Potency [3] | activity change, negative = inhibition [5] -0.836% | outcome [6] | Potency [8]
-21.7%: max response [5, 22]
active: Potency ([10]; parasite line B) 3.16 µM | Potency [11] 1.26 µM | Potency [13] 3.55 µM | Potency [14] 2.51 µM | Potency [15] 3.16 µM | Potency [16] 3.98 µM | Potency [17] 1.58 µM
-18.9%: max response [5, 21]

Nc1nc(=S)c2ncn([C@H]3O[C@@H](CO)[C@@H](O)[C@@H]3O)c2[nH]1
inactive: outcome [1] | outcome [18] | Potency [19] > 20.6 µM | Potency [20] > 20.6 µM | Potency [3] | outcome [4] | activity change, negative = inhibition [5] -1.4% | Potency [7]
-3.95%: max response [5, 22]
2.2%: max response [5, 21]

CC(=O)Nc1cc2ccccc2oc1=O
-11.4%: max response [5, 22]
inactive: outcome [1] | outcome [18] | Potency [19] > 20.6 µM | Potency [20] > 20.6 µM | Potency [3] | outcome [4] | activity change, negative = inhibition [5] 2.36% | Potency [7]
-14.5%: max response [5, 21]

O=C1OCCN1/N=C\c1ccc([N+](=O)[O-])o1
inactive: outcome [1] | outcome [18] | Potency [19] > 20.6 µM | Potency [20] > 20.6 µM | Potency [3] | outcome [4] | activity change, negative = inhibition [5] -2% | Potency [7]
-13.3%: max response [5, 21]
-14.3%: max response [5, 22]

CCN(CC)CCOC(=O)[C@@H](Cc1cccc2ccccc12)C[C@@H]1CCCO1
-1.15%: max response [5, 21]
inactive: outcome [1] | outcome [18] | Potency [3] | outcome [4] | activity change, negative = inhibition [5] -5.4% | outcome [6] | Potency [7] | Potency [8] | Potency [9] | activity, negative = inhibition [10, 23] 5.1% | activity, negative = inhibition [10, 24] 10% | Potency [11] | Potency [12] | Potency [13] | Potency [14] | Potency [15] | Potency [16] | Potency [17]
-7.84%: max response [5, 22]

CO[C@@H]1C[C@H](O[C@H]2[C@@H](C)[C@H](O[C@@H]3O[C@@H](C)C[C@@H](N(C)C)[C@@H]3OC(C)=O)[C@H](C)C[C@]3(CO3)C(=O)[C@H](C)[C@H](OC(C)=O)[C@H](C)[C@H](C)OC(=O)[C@@H]2C)O[C@H](C)[C@@H]1OC(C)=O
inactive: outcome [1] | activity change, negative = inhibition [2] 11.7% | outcome [18] | Potency [3] | outcome [4] | activity change, negative = inhibition [5] -1.3% | outcome [6] | Potency [7] | Potency [8] | Potency [9] | activity, negative = inhibition [10, 23] -21.7% | activity, negative = inhibition [10, 24] -14.9% | Potency [11] | Potency [12] | Potency [13] | Potency [14] | Potency [15] | Potency [16] | Potency [17]
-9.02%: max response [5, 22]
-6.43%: max response [5, 21]

NC[C@@H]1O[C@@H](O[C@H]2[C@H](O)[C@H](O[C@@H]3O[C@H](CO)[C@@H](O)[C@H](N)[C@@H]3O)[C@@H](N)C[C@H]2N)[C@H](N)C[C@@H]1O
-4.83%: max response [5, 21]
-6.77%: max response [5, 22]
inactive: outcome [1] | activity change, negative = inhibition [2] -7.92% | outcome [18] | Potency [3] | outcome [4] | activity change, negative = inhibition [5] -2.29% | Potency [8] | Potency [9] | activity, negative = inhibition [10, 23] 9.72% | activity, negative = inhibition [10, 24] 18.7% | Potency [11] | Potency [12] | Potency [13] | Potency [14] | Potency [15] | Potency [16] | Potency [17]

CC(=O)O[C@H]1C[C@@]2(C)[C@H](C[C@@H](O)[C@H]3[C@@]4(C)CC[C@@H](O)[C@@H](C)[C@H]4CC[C@@]32C)C1=C(CCC=C(C)C)C(=O)O
-6.42%: max response [5, 22]
inactive: outcome [1] | outcome [18] | Potency [19] > 20.6 µM | Potency [20] > 20.6 µM | Potency [3] | outcome [4] | activity change, negative = inhibition [5] -3.43% | outcome [6] | Potency [7] | Potency [8] | Potency [9] | activity, negative = inhibition ([10]; at 28.7 µM (top of the series), parasite line A) 7.93% | activity, negative = inhibition ([10]; at 28.7 µM (top of the series), parasite line B) 2.16% | Potency [11] | Potency [12] | Potency [13] | Potency [14] | Potency [15] | Potency [16] | Potency [17]
-3.61%: max response [5, 21]

Source: PubChem BioAssay (NCATS)
